Source: PubChem (National Center for Advancing Translational Sciences (NCATS))
Sampled rows, rich in hits. Any-hit rate of the full collection: about 0.74%.
FEN1 inhibitor: qHTS Assay for the Inhibitors of Human Flap endonuclease 1 (FEN1); Potency, µM (highest dose often 114 µM), inactives show top-dose activity change, negative = inhibition, most hits filed as inhibitors; Recombinant FEN1 flap cleavage, fluorescence, 15 min; 390,000 compounds, 0.35% hits; also: nearly all actives have a fitted effect of over 65% in size
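In this screen, 50 nM flap DNA substrate was added to 10 nM FEN1 pretreated with compound for 15 min at room temperature; cleavage was followed with reads at 0 and 15 min, and Hill fitting gave concentration–response parameters.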
BLM inh: qHTS Assay for Inhibitors of Bloom's syndrome helicase (BLM) | RecQ-like DNA helicase BLM (Homo sapiens), P54132 | recombinant BLM DNA unwinding, fluorescence dequenching | Potency, µM (titrated, usually from 56.1 µM), for the others: top-dose activity change, negative = inhibition, hits mostly inhibitors | 350,000 compounds, 0.2% hits | AID 2528, 2010;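 also: plate controls were vehicle for no effect and no enzyme for full effect; nearly all actives have a fitted effect of over 35% in size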
RECQ1 inh-1: qHTS Assay for Inhibitors of RecQ-Like Dna Helicase 1 (RECQ1) | Potency, µM (series often up to 57.3 µM), for inactives: at the highest dose activity, negative = inhibition, actives largely listed as inhibitors | 240,000 compounds, 0.54% hits | RECQ1 DNA unwinding, red fluorescence kinetic read;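 also: plate controls were vehicle for no effect and no enzyme for full effect; nearly all actives have a fitted effect of over 30% in size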
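RECQ1T1 50 nM; forked duplex (20 bp + 30-nt ss tails) 200 nM, ATP 2 mM final; pH 8.0, 2 mM MgCl2, 2.5 ug/ml poly(dI-dC); 15 min compound preincubation; discontinuous kinetic read over 2 h at RT.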
APEX1 inh: qHTS Assay for Inhibitors of the Human Apurinic/apyrimidinic Endonuclease 1 (APE1); recombinant APE1, TAMRA/BHQ-2 abasic DNA cleavage fluorescence; 350,000 compounds, 0.35% hits; Potency, µM (titrated, usually from 65.8 µM), inactives show at the top dose activity change, negative = inhibition, most hits filed as inhibitors;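 also: plate controls were vehicle for no effect and reference inhibitor for full effect; nearly all actives have a fitted effect of over 55% in size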
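Quantitative HTS: incision of a TAMRA/BHQ-2 double-stranded substrate bearing a tetrahydrofuran abasic site by 0.75 nM APE1 raises fluorescence. Substrate 50 nM final, added after 15 min compound preincubation at room temperature; progress as third-minus-first kinetic read difference.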
PGK inhibitor: qHTS Assay to Find Inhibitors of Phosphoglycerate Kinase; Potency, µM (series often up to 57.5 µM), inactives show at the highest dose activity change, negative = inhibition, actives largely listed as inhibitors; Phosphoglycerate kinase, glycosomal (Trypanosoma brucei brucei), P07378; 380,000 compounds, 0.043% hits; PGK/GAPDH coupled, Kinase-Glo luminescence, 60 min; also: nearly all actives have a fitted effect of over 60% in size
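Luminescent ATP detection (Kinase-Glo Plus) follows a 60-minute room-temperature incubation, with wells lacking PGK as controls. Buffer: 100 mM TEA (pH 7.6), 5 mM MgCl2, 0.01% Tween-20. Coupling enzyme GAPDH (100 nM final) supplies unstable 1,3-BPG in-well.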
RECQ1 conf: Confirmation qHTS Assay for Inhibitors of RecQ-Like Dna Helicase 1 (RECQ1); shares compounds with RECQ1 inh-1; RECQ1 helicase DNA unwinding, fluorescence; Potency, µM (highest dose often 229 µM), inactives show at the top dose activity change, negative = inhibition, actives largely listed as inhibitors; 610 compounds, 28% hits; also: nearly all actives have a fitted effect of over 45% in size
ADP FP counter: Counterscreen for RECQ1 Inhibitors: ADP Fluorescence Polarization Displacement Assay | shares compounds with RECQ1 inh-1 | ADP fluorescence polarization displacement counterscreen | Potency, µM (titrated, usually from 228 µM), inactives show at the top dose activity change, negative = inhibition, usual class: inhibitors | 530 compounds, 27% hits | AID 2711, 2010; also: nearly all actives have a fitted effect of over 45% in size
RECQ1 inh-2: Confirmation qHTS Assay for Inhibitors of RecQ-Like Dna Helicase 1 (RECQ1) - Round 2 Cherry Picks. 1,100 compounds, 15% hits. recombinant RECQ1 DNA unwinding, red fluorescence. Potency, µM (doses to about 119 µM), without a hit: at the highest dose activity, negative = inhibition, most hits filed as inhibitors. shares compounds with RECQ1 inh-1; also: nearly all actives have a fitted effect of over 50% in size
Numbers without * were called inactive; i = inactive; u = inconclusive; x = no result shown; ! = not active in a repeat; [ ] = remark or other dose. Calls follow the shape of the dose curve; as a rule, active = well fitted curve in the direction sought with a large enough effect; inconclusive = small, poorly fitted or top-dose-only effect, or another doubt; inactive = no such curve, though single readings can be large; an effect the other way counts as inactive or inconclusive. Unless noted, % is scaled to controls: 0 for no effect and ±100 for the full control effect; potency is read from the fitted curve at half-maximal effect.

SMILES	FEN1 inhibitor	BLM inh	RECQ1 inh-1	APEX1 inh	PGK inhibitor	RECQ1 inh-2	others
COc1ccc(/C=C(\NC(=O)c2ccc(OC)cc2)C(=O)NC(CCSC)C(=O)O)cc1 (stereo not given)	-3%	-3%	i	-1%	-7%	x	RECQ1 conf=-1%;ADP FP counter=-12%
O=C(C1=NN[C@@H]2C(=O)N(c3cccc(C(F)(F)F)c3)C(=O)[C@H]12)C(c1ccccc1)c1ccccc1	0%	-12%	28µM*	-7%	i	-20%
O=C(O)CCCCCn1c(SCc2cc(=O)n3cc(Cl)ccc3n2)nc2ccsc2c1=O	-15%	-6%	-1%	6%	-2%	x	RECQ1 conf=u;ADP FP counter=u
COc1ccc(NCc2nnc(SCC(=O)Nc3nc(-c4ccccc4)cs3)n2-c2ccccc2)cc1	13%	1%	4%	2%	-8%	x	RECQ1 conf=15%;ADP FP counter=u
N/C(=N\OC(=O)c1cccs1)c1cccc([N+](=O)[O-])c1	-5%	-7%	45µM*	13%	3%	-8%
Cc1ccc(OCC(=O)N/N=C/C=C/c2ccco2)cc1	-8%	-23%	8.9µM*	-6%	-6%	x	RECQ1 conf=u;ADP FP counter=u
N#C/C=C(/N)c1ccc(Br)cc1	2%	-2%	u	-5%	i	7%
Cc1ccc(NC(=O)Cc2cc(C(=O)O)c3ccccc3n2)c(C)c1	-13%	0%	i	0%	i	x	RECQ1 conf=11%;ADP FP counter=-1%
O=S(=O)(c1ccccc1)n1c(C(O)c2ccccn2)cc2ccccc21 (stereo not given)	2%	-2%	u	0%	-4%	-13%
CC(C)NC(=O)N(C)C[C@H]1OCc2cnnn2CCCC(=O)N([C@H](C)CO)C[C@@H]1C	x	x	x	x	-8%	x
Cc1cc2nc3c(=O)[nH]c(=O)nc-3n(CC(O)C(O)C(O)CO)c2cc1C (stereo not given)	x	-5%	35µM*!	u	x	x	RECQ1 conf=112µM*;ADP FP counter=45µM*
Cc1cccc(Cc2c(C)nc3nc(SCC(=O)NCc4ccco4)nn3c2C)c1	-1%	-1%	-3%	-2%	-12%	x
COc1ccc2cc(C(C)c3nc4ccccc4c(=O)n3N)ccc2c1 (stereo not given)	-4%	-10%	28µM*	5%	i	-23%
O=C(O)c1c2c(nc3ccc(S(=O)(=O)N4CCC(C(=O)N5CCCCC5)CC4)cc13)CCCC2	-5%	-6%	u	-10%	i	8%
Cc1ccc(C)n1-c1sc2c(c1C(=O)O)CCCC2	2%	-18%	13µM*	u	-23%	8.9µM*	RECQ1 conf=56µM*;ADP FP counter=u
CCN(CC)c1ccc(CNc2ccc(Br)cn2)cc1	1%	-1%	-9%	11%	0%	x
Cc1ccc2oc(=O)c3cc(C(=O)NCCN4CCN(C)CC4)sc3c2c1	4%	79%	-5%	5%	6%	x
CN1CCN(CCCNC(=O)c2cc3c(-c4ccc(Cl)cc4)nn(C)c3s2)CC1	u	169%	44%	u	10%	x
COc1cccc(C2Nc3c(F)cc(Br)cc3C3C=CCC32)c1OC (stereo not given)	-2%	-3%	-1%	-1%	9%	x
CCC(=O)NC(=S)Nc1ccc(NC(=O)c2ccco2)cc1	-5%	-4%	i	17%	i	x
CC(NC(=O)Nc1ccc(O)cc1)(C(F)(F)F)C(F)(F)F	-10%	-24%	u	-10%	-1%	15%
Cc1ccnc(N=Cc2nc(-c3ccccc3Br)oc2O)c1	-8%	-2%	-5%	-3%	x	x
Cc1cc2cc(C(c3nnnn3Cc3ccco3)N3CCc4ccccc43)c(=O)[nH]c2cc1C (stereo not given)	-18%	-24%	u	u	6%	-7%
NS(=O)(=O)c1ccc(CCNC(=O)COC(=O)Cc2ccc([N+](=O)[O-])cc2)cc1	-8%	x	x	-5%	i	x
COc1ccc(NS(=O)(=O)c2cccc(NC(=O)c3ccc(S(=O)(=O)N4CCCCCC4)cc3)c2)cc1	-11%	-3%	-14%	-4%	-4%	x	RECQ1 conf=-2%;ADP FP counter=4%
SMILES	FEN1 inhibitor	BLM inh	RECQ1 inh-1	APEX1 inh	PGK inhibitor	RECQ1 inh-2	others
COc1ccccc1N1CCN(C(C)C(=O)Nc2ccc(S(=O)(=O)N3CCOCC3)cc2)CC1 (stereo not given)	-1%	3%	1%	2%	-1%	x
O=C(NCc1ccco1)Nc1ccc([N+](=O)[O-])cc1	-5%	-5%	-1%	7%	i	x
Cc1cc(C)cc(-n2ncc3c2CCCC3NC(=O)c2cc(C)oc2C)c1 (stereo not given)	-4%	-3%	x	14%	-4%	x
Cc1cc(C)c(Nc2cc(S(=O)(=O)O)c(N)c3c2C(=O)c2ccccc2C3=O)c(C)c1	56µM*	-30%	u	u	u	32µM*
O=C(O)c1cccc(N2C(=O)/C(=C/c3ccc(SCc4ccc(Cl)cc4)o3)SC2=S)c1	u	113%	22µM*	10µM*	35µM*	x	RECQ1 conf=-87%[114 µM]
CCN(CC)c1ccc(Nc2nc(N3CCOCC3)c3ccccc3n2)cc1	-20%	-3%	i	1%	4%	x
CCNC(=S)N1CCC(C(O)(c2ccccc2)c2ccccc2)CC1	-6%	-10%	i	-1%	4%	x
C[n+]1c(-c2ccccc2)cc2c(=Cc3ccccc3)c3ccccc3n21	u	x	x	x	-4%	x
Cc1nnc2ccc(-c3ccc(NC(=O)Cc4cccs4)cc3)nn12	-8%	-12%	32µM*	u	1%	-29%
